Composite z-score and z-score data for six molecules are collected here from PubChem BioAssay.

The structures appear in SMILES notation. Active and inactive are the calls of the source.

Assay [1] can be described thus: small molecules captured by biotinylated probe aFSTL3 – biochemical, small-molecule microarray, fluorescence 635/667, stem cell growth factor project, primary screen (AID 1064).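 Further: measures binding of the biotinylated anti-FSTL3 antibody to printed compounds.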 The following applies: higher = more signal.
A short description of assay [2]: binders from COS7 lysate, DM2A8 probe, primary screen, torsin A project, cell lysate, small-molecule microarray, fluorescence 635/667 (AID 1065). The conditions noted are these: higher = more signal, COS7 lysate expressing mutant human TOR1A.
A short description of assay [3]: small molecules captured by biotinylated probe aFGF2 – biochemical, small-molecule microarray, fluorescence 635/667, stem cell growth factor project, primary screen (AID 1067).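 Further: measures binding of biotinylated aFGF2 protein to printed compounds on slides; z-score merges feature fluorescence and signal-to-noise across triplicate slides.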 The following applies: higher = more signal.
The nature of assay [4]: small molecules captured by biotinylated probe aFGF10 – biochemical, small-molecule microarray, fluorescence 635/667, stem cell growth factor project, primary screen (AID 1071).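 Further: score merges 667 nm spot intensity and signal to noise from triplicate slides.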 The conditions noted are these: higher = more signal.
Assay [5] concerns the target Neurogenic locus notch homolog protein 2 (Homo sapiens) (UniProt Q04721). The experiment in a line: small molecules binding Notch2 protein – biochemical, small-molecule microarray, 635 nm fluorescence, stem cell growth factors, primary screen (AID 1073). The conditions noted are these: higher = more signal.
Assay [6] concerns the target Pro-neuregulin-1, membrane-bound isoform (Homo sapiens) (UniProt Q02297). The experiment in a line: small molecules binding neuregulin-1 protein – biochemical, small-molecule microarray, fluorescence 635/667, psychiatric disease protein project, primary screen (AID 1075).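 Further: score combines 667 nm spot fluorescence with signal to noise.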 The following applies: NRG1 binding, 635 nm fluorescence, higher = more signal.
Assay [7] has as its system Neuregulin-1 EGF-like domain. The experiment in a line: small molecules binding NRG1 EGF domain – biochemical, small-molecule microarray, 635 nm fluorescence, primary screen (AID 1081).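 Further: binding of the protein to compounds printed on small-molecule microarray slides.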 The conditions noted are these: higher = more signal.
Assay [8] in a line: FRG1 expression reporter modulators in myotubes – cell-based, C2C12 myotubes, firefly/Renilla luciferase, luminescence, FRG1 inhibition for FSHD, primary screen (AID 1084). The following applies: FRG1 promoter luciferase, higher = more signal, called active from +8 up or from −8 down.
The nature of assay [9]: small molecules captured by biotinylated probe aFST – biochemical, small-molecule microarray, fluorescence 635/667, stem cell growth factor project, primary screen (AID 1086).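 Further: score merges 667 nm fluorescence with signal-to-noise of each printed compound spot.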 The conditions noted are these: higher = more signal.
The nature of assay [10]: binders of probe aHhip on microarray, primary screen, stem cell growth factor project, biochemical, small-molecule microarray, fluorescence 635/667 (AID 1087).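 Further: score merges spot fluorescence at 667nm with spot signal to noise ratio.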 The conditions noted are these: higher = more signal.
Assay [11] relates to PRMT1 (protein arginine N-methyltransferase 1). The experiment in a line: small molecules binding arginine methyltransferase PRMT1 – biochemical, small-molecule microarray, 635 nm fluorescence, primary screen (AID 1088).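 Further: binding of Prmt1 protein to compounds spotted on small-molecule microarray slides.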 The conditions noted are these: higher = more signal.
Assay [12] is described as follows: growth effects on S. cerevisiae YJM789 – YJM789 clinical isolate, OD600, 24 h, basal, primary screen (AID 1089).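 Further: growth of clinical yeast isolate S. cerevisiae YJM 789 seeded 1000 cells per well; test concentration not given here.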 The following applies: higher = more signal, called active from +8 up or from −8 down.
The nature of assay [13]: S. pombe growth modifiers, basal conditions – strain 972, OD600, 24 h, no modulator, primary screen (AID 1090).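 Further: basal condition with compound alone and no growth modifier present; test concentration not given here.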 The conditions noted are these: S. pombe 972 growth, higher = more signal, called active from +8 up or from −8 down.
Assay [14] is described as follows: budding yeast growth modifiers under rapamycin – strain BY4716, OD600, 96 h, primary screen (AID 1091). Further: test concentration not given here. The following applies: S. cerevisiae BY4716 + rapamycin, higher = more signal, called active from +8 up or from −8 down.
The target in assay [15] is Torsin-1A-interacting protein 2 (Homo sapiens) (UniProt Q8NFQ8). The experiment in a line: small molecules binding lysate-expressed LULL1 – cell lysate, human LULL1 lysate, 635/667 nm fluorescence, primary screen (AID 1092).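 Further: probe is lysate of COS7 cells overexpressing human LULL1; score merges per-feature 667 nm fluorescence with signal-to-noise.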 The following applies: small-molecule microarray, hLULL1 lysate binding, 635 nm fluorescence; higher = more signal.
The nature of assay [16]: optical density change of DRC41 E. coli – strain DRC41, OD650, 24 h, E. coli filamentation project, primary screen (AID 1093).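 Further: MC1000 strain lacking acrAB efflux and sulA so SOS filamentation is blocked; test concentration not given here.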 The following applies: E. coli DRC41 growth, higher = more signal, called active from +8 up or from −8 down.
Assay [17] is described as follows: probe aLefty2 binding to arrayed compounds – biochemical, biotinylated probe, 635/667 nm fluorescence, primary screen (AID 1094).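 Further: score merges spot fluorescence near 667 nm with spot signal-to-noise ratio.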 The following applies: small-molecule microarray, higher = more signal.
Assay [18] relates to Noggin (protein binding on small-molecule microarray). The experiment in a line: small molecules binding Noggin protein – biochemical, 635/667 nm fluorescence, primary screen (AID 1095).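 Further: score merges 667 nm feature fluorescence with signal to noise over triplicate slides.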 The following applies: 635 nm fluorescence, higher = more signal.
Assay [19] concerns the target Neurogenic locus notch homolog protein 3 (Homo sapiens) (UniProt Q9UM47). The experiment in a line: small molecules binding NOTCH3 protein – biochemical, 635/667 nm fluorescence, primary screen (AID 1096). The conditions noted are these: small-molecule microarray, 635 nm fluorescence, higher = more signal.
The nature of assay [20]: probe aEGFR binding to arrayed compounds – biochemical, biotinylated probe, 635/667 nm fluorescence, primary screen (AID 1097).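 Further: probe is a biotinylated anti-EGFR antibody binding compounds printed on slides; score combines fluorescence near 667 nm and signal to noise of each spot.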 The conditions noted are these: small-molecule microarray, higher = more signal.

Sequence of Neurogenic locus notch homolog protein 3 (Homo sapiens) (Q9UM47 whole entry, looked up): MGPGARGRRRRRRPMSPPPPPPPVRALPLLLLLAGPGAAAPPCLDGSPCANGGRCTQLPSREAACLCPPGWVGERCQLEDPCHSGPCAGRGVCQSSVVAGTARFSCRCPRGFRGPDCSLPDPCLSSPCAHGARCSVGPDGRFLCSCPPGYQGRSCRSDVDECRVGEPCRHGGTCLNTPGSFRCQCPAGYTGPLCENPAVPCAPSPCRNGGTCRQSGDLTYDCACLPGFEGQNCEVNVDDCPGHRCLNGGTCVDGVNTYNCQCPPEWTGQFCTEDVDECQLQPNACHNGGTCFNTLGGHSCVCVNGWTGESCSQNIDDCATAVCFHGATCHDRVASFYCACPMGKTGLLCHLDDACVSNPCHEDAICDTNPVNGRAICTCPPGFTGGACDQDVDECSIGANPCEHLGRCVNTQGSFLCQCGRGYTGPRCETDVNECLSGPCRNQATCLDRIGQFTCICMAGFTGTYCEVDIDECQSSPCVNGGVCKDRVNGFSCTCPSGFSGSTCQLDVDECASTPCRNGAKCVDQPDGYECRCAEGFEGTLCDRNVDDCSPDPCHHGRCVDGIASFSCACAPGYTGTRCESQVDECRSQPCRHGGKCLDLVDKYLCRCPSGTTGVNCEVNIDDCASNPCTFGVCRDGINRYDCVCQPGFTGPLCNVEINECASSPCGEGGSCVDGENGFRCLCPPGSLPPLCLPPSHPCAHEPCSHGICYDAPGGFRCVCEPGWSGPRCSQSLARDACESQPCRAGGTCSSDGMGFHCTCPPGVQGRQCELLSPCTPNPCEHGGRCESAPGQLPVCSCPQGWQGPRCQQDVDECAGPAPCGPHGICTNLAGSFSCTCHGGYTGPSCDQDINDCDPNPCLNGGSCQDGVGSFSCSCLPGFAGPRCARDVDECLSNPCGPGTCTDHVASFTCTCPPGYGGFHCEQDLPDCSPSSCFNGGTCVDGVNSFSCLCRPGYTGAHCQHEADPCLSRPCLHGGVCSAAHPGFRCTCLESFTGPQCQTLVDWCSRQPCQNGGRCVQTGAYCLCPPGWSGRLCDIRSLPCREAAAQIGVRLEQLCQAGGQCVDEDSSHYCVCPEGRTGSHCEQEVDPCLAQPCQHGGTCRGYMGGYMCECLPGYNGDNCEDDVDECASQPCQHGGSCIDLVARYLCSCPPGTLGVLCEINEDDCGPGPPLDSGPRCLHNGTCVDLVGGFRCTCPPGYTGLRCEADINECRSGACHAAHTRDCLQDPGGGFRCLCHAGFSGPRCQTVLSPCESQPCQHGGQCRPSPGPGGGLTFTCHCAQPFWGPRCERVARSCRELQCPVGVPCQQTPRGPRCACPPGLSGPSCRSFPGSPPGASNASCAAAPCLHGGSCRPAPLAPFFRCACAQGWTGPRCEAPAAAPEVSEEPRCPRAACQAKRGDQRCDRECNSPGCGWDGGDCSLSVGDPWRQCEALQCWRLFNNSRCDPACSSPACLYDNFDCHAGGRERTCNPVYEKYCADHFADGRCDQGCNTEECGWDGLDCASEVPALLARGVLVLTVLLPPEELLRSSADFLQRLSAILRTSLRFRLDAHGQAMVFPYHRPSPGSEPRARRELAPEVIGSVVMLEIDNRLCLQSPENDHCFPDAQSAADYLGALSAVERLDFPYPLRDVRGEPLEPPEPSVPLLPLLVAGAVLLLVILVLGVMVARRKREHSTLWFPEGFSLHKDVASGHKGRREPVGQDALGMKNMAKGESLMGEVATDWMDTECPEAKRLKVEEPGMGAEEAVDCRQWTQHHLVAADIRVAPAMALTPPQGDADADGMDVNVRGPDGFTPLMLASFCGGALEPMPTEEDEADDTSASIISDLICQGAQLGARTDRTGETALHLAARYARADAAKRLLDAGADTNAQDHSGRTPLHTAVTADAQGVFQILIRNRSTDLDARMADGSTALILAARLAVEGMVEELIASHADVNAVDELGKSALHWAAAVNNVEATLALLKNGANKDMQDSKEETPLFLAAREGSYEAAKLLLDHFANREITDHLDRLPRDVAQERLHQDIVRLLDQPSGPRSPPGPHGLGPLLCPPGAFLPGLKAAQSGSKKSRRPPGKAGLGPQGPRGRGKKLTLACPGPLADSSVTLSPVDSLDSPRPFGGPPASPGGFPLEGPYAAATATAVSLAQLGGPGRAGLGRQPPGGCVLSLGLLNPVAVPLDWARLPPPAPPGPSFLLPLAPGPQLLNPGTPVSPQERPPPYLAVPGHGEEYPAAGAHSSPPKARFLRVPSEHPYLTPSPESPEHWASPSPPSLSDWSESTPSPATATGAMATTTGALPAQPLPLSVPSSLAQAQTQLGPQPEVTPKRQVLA
Sequence of Torsin-1A-interacting protein 2 (Homo sapiens) (Q8NFQ8 whole entry, looked up): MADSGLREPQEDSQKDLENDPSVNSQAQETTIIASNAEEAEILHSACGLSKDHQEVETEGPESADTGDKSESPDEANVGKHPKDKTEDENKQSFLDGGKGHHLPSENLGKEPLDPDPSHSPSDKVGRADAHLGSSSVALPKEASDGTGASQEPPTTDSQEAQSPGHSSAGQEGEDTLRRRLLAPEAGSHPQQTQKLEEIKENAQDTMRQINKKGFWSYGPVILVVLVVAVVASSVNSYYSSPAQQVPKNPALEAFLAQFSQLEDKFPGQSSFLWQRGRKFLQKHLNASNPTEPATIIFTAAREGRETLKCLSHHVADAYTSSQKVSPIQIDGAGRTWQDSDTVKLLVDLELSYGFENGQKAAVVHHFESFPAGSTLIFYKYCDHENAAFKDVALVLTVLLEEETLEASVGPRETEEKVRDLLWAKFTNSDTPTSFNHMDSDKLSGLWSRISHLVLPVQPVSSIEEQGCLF
Sequence of Pro-neuregulin-1, membrane-bound isoform (Homo sapiens) (Q02297 whole entry, looked up, the tested form may be a part, canonical isoform): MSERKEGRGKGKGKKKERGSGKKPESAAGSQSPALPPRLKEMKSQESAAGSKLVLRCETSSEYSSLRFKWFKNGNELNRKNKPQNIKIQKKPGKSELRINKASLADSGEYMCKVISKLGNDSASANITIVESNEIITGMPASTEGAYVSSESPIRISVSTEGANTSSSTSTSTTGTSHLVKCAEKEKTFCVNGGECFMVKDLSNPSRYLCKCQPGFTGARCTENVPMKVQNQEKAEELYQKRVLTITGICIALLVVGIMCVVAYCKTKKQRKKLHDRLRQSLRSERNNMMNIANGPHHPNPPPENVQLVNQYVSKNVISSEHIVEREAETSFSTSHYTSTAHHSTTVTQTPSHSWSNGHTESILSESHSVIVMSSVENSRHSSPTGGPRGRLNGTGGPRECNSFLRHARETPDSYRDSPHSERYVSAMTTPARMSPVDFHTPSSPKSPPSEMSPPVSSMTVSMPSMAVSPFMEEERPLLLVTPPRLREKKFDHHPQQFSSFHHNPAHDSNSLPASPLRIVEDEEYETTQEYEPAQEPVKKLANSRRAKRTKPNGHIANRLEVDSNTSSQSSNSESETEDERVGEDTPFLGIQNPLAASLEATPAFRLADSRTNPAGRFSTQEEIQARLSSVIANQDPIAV

As for `COC(=O)C1=CC(CCCO)=CC(C2CC2)N(Cc2cccc(OC(F)(F)F)c2)C=C1C(=O)OC` (stereo not given), the composite z-score in [1] is -0.207; in [2] it was -0.166; in [3] it was -0.0265; in [4] it was 0.216; in [5] it was 0.515; in [6], 1.14. The composite z-score is 1.25 in assay [7]; 0.497 in assay [9]; -0.0645 in assay [10]; 1.13 in [11]; 2.82 in [15]; 0.0386 in assay [17]. Further, the composite z-score was -0.273 in assay [18], 0.749 in assay [19] and -0.0353 in [20]. Moreover, the z-score in assay [8] was 0.503 (inactive); in assay [12], -2.46 (inactive); in assay [13], -1.06 (inactive); in assay [14], -2.24 (inactive); in assay [16], -2.57 (inactive).
Consider `COC(=O)[C@@]1(CCS(=O)(=O)c2ccccc2)N=C(c2ccc(OCCCO)cc2)O[C@H]1c1ccccc1N=[N+]=[N-]`, for which the composite z-score in assay [1] is -0.0367; in [2], 0.35; in assay [3], -0.051; in assay [4], 0.207; in assay [5], 1.05; in [6], 0.573. The composite z-score in assay [7] was 1.21; in [9] it was 0.252; in assay [10] it was -0.0346; in [11] it was 1.56; in assay [15], 3.29; in [17], -0.0341. Also, the composite z-score was 0.492 in assay [18], 1.09 in assay [19] and -0.0968 in assay [20]. For the same molecule, the z-score in assay [8] was -2.34 (inactive); in [12], 0.349 (inactive); in [13] it was -0.238 (inactive); in assay [14] it was 34.6 (active); in assay [16], 0.96 (inactive).
For the molecule `CCCCC(O)C1C=CC2C(=O)N(C)C(=O)C2N1Nc1ccccc1` (stereo not given), the composite z-score is 0.645 in assay [1]; 0.0873 in assay [2]; -0.0778 in assay [3]; 0.435 in assay [4]; 0.762 in [5]; 1.76 in [6]. Further, the composite z-score in assay [7] is 1.25; in [9], 0.632; in [10], 0.128; in assay [11], 0.24; in [15], 3.13; in [17], -0.013. The composite z-score in assay [18] is -0.649; in [19], 0.51; in assay [20] it was -0.143. The z-score in assay [8] was 1.63 (inactive); in assay [12], 0.763 (inactive); in assay [13], 0.555 (inactive); in assay [14] it was 1.99 (inactive); in [16], -1.26 (inactive).
On to `CCC(CC)C(O)C1C=CC2C(=O)N(C)C(=O)C2N1N1CCCCC1` (stereo not given), for which the composite z-score in [1] came out at 0.104; in assay [2], 0.816; in assay [3], 0.121; in assay [4], 0.837; in assay [5], 1.31; in assay [6], 1.83. In addition, the composite z-score was 1.23 in assay [7]; 1.29 in assay [9]; 0.281 in [10]; 1.36 in assay [11]; 3.42 in assay [15]; 0.0353 in [17]. Further, the composite z-score in assay [18] was found to be 0.334; in assay [19] it was 1.04; in assay [20] it was 0.0142. Besides, the z-score in assay [8] is 0.855 (inactive); in assay [12], -0.059 (inactive); in [13] it was 0.274 (inactive); in assay [14], -0.537 (inactive); in [16] it was -1.29 (inactive).
Consider `COCCOC(=O)N1C(=O)[C@@]2(c3cc(C#CCCO)ccc31)[C@H](c1ccccc1OCCO)N1[C@H](c3ccccc3)[C@H](c3ccccc3)OC(=O)[C@H]1[C@@H]2C(=O)N1CCc2cc(OC)c(OC)cc2C1`, for which the composite z-score in [1] was 0.071; in [2], 0.827; in assay [3], 0.022; in assay [4] it was 1.04; in assay [5], 1.04; in [6] it was 1.21. Further, the composite z-score in assay [7] is 1.17; in assay [9], 0.505; in assay [10] it was 0.0373; in assay [11], 1.54; in [15], 2.93; in [17], -0.0616. Moreover, the composite z-score in [18] turned out to be 1.26; in assay [19], 1.12; in assay [20], 0.0384. The z-score is -1.4 (inactive) in assay [8]; 1.88 (inactive) in assay [12]; 0.763 (inactive) in [13]; 3 (inactive) in assay [14]; 1.26 (inactive) in assay [16].
`CC(C)c1ccc(NN2C(C(O)C(C)C)C=CC3C(=O)N(c4ccccc4)C(=O)C32)cc1` (stereo not given): the composite z-score in assay [1] stood at 0.733; in assay [2] it was 0.237; in assay [3] it was 0.225; in assay [4], 0.707; in assay [5], 1.55; in assay [6], 1.92. Moreover, the composite z-score was 1.31 in assay [7]; 1.3 in assay [9]; -0.208 in [10]; 1.56 in assay [11]; 3.53 in assay [15]; 0.633 in assay [17]. The figures for the composite z-score in [18], in [19] and in assay [20] were 0.284, 1.04 and 0.516, respectively. In addition, the z-score is -0.0025 (inactive) in assay [8]; 1.39 (inactive) in assay [12]; 0.313 (inactive) in assay [13]; 1.39 (inactive) in assay [14]; -0.613 (inactive) in assay [16].
